High-throughput results from PubChem.
Sampled rows, rich in hits. Any-hit rate of the full collection: about 2.4%.
Cruzain Triton: inhibitors of Trypanosoma cruzi cruzain with detergent. Potency, µM, most hits filed as inhibitors. 200,000 compounds, 0.43% hits. purified cruzain, Z-FR-AMC fluorescence, 0.01% Triton. P25779; further: nearly all actives have a fitted effect of over 40% in size
Target sequence (P25779 123-467 limits assumed): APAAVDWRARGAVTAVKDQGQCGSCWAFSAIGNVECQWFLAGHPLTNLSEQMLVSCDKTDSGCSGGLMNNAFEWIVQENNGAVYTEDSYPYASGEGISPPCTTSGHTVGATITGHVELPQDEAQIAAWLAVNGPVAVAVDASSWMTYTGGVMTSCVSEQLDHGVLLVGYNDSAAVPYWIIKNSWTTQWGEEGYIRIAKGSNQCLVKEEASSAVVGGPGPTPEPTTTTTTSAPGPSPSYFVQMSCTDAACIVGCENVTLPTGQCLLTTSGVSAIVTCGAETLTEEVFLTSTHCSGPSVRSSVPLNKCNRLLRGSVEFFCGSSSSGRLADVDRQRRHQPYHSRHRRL
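Sodium acetate buffer (100 mM, pH 5.5) containing 5 mM DTT and 0.01% Triton X-100 hosted 1.5 nM cruzain and test compound for 15 min at room temperature. Cleavage of 2 uM Z-FR-AMC was then tracked by fluorescence.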
Cruzain inh noDet: inhibitors of Trypanosoma cruzi cruzain without detergent. AID 1476. Potency, µM, actives largely listed as inhibitors. 200,000 compounds, 2.3% hits. P25779. purified cruzain, Z-FR-AMC fluorescence, no detergent; further: nearly all actives have a fitted effect of over 40% in size
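Purified cruzain at 1.5 nM, pre-incubated 15 min with compound at room temperature in 100 mM sodium acetate pH 5.5, 5 mM DTT, 0.00005% Triton X-100. Reaction started with 2 uM Z-FR-AMC; AMC fluorescence increase over 60 s gives rate.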
Of the large screens only hits and unclear results are named; the others gave an inactive call. The call rests on the fitted dose curve; in most records, active means well fitted curve in the direction sought with a large enough effect; inconclusive means small, poorly fitted or top-dose-only effect, or another doubt; inactive means no such curve, though single readings can be large; an effect the other way counts as inactive or inconclusive.

CCOC(=O)c1ccccc1NC(=O)CCc1nc(-c2ccc(C)cc2)no1	none
N#CCCn1c(SCC(=O)c2c[nH]c3ccccc23)nc2ccccc21	Cruzain inh noDet inconclusive
CCOc1ccc(Nc2oc(-c3ccc(Cl)cc3)nc2C#N)cc1	Cruzain inh noDet inconclusive
COC(=O)c1c(NC(=O)COC(=O)[C@@H](NS(=O)(=O)c2ccc(C)cc2)C(C)C)sc2c1CCC2	Cruzain inh noDet 16µM
CCOC(=O)c1c(C)[nH]c(C(=O)CSc2ccc(Cl)cc2)c1C	Cruzain inh noDet inconclusive
Cc1cc(C)c2c(-n3cccc3)c(C(=O)NCCc3ccccc3)sc2n1	none
O=C(CSCc1ccc(F)cc1)N1CCc2c([nH]c3ccccc23)C1c1ccc(Cl)cc1 (stereo not drawn)	Cruzain inh noDet 7.9µM
CCOC(=O)C1=C(CSc2nc(-c3ccccc3)ccc2C#N)OC(N)=C(C#N)C1c1cccnc1 (stereo not drawn)	Cruzain inh noDet inconclusive
CC(C)c1ccccc1NC(=O)COC(=O)CCN1C(=O)/C(=C\C=C\c2ccccc2)SC1=S	Cruzain inh noDet 15.8µM
COc1cccc(NS(=O)(=O)c2ccc3[nH]c4c(c3c2)CCCCCC4)c1	none
Cc1ccc(C(=O)OCC(=O)Nc2sc3c(c2C#N)CCC3)cc1	Cruzain inh noDet 20µM
Cn1cccc1-c1nc2ccc(NC(=O)c3ccco3)cc2[nH]1	none
Cn1cc(-c2cc3n(n2)CCC(=O)N3CC(=O)O)c2ccccc21	none
CC1CCCN(c2ccc(C(=O)OCn3nnc4ccccc4c3=O)cc2[N+](=O)[O-])C1 (stereo not drawn)	Cruzain inh noDet inconclusive
O=C(N/N=C\C=C\c1ccc2c(c1)OCO2)C1COc2cc3ccccc3cc2O1 (stereo not drawn)	Cruzain inh noDet 25.1µM
CCOc1ccc(CNC(=O)c2ccc3c(c2)c(C)c(C)n3Cc2ccc(Cl)cc2)cc1	Cruzain inh noDet 10µM
CCCSc1ncc(Cl)c(C(=O)Nc2ccc(S(=O)(=O)N3CC(C)OC(C)C3)cc2)n1 (stereo not drawn)	none
COc1cc(NC(=O)CSc2nc3ccccc3cc2Cc2ccccc2)cc(OC)c1	Cruzain inh noDet 31.6µM
Cn1c(=O)c2c(n3c4ccccc4nc13)NC(=O)CC2c1ccccc1F (stereo not drawn)	none
C[C@H](Oc1ccc(Oc2cnc3ccc(Cl)cc3n2)cc1)C(=O)O	none
COc1ccc(C2Nc3ccccc3C(=O)N2Cc2ccco2)cc1COc1ccccc1F (stereo not drawn)	Cruzain inh noDet 25µM
O=c1c2ccccc2nc(SCc2ccc([N+](=O)[O-])cc2)n1-c1ccccc1	Cruzain inh noDet inconclusive
CCCSC1=C(C#N)C(c2cccs2)C(C(=O)Nc2ccccc2)=C(C)N1 (stereo not drawn)	Cruzain inh noDet 25.1µM
CN1CCN(c2ncc3ncc(=O)n(CCc4ccccc4)c3n2)CC1	none
CC[C@@H]1C(c2cccc(Cl)c2)=NN(c2ccccc2)[C@H]1C(=O)N1CCOC1=O	none
CCCCN1CCC[C@@H]1CNC(=O)c1cc(C#N)c2ccccc2c1OC	none
N=C1SC(c2ccccc2)C(=O)N1c1ncc(Cc2ccccc2)s1 (stereo not drawn)	Cruzain inh noDet 7.9µM
O=C(O)[C@@H](c1ccccc1)N1Cc2ccccc2C1=O	Cruzain inh noDet 16µM
COc1ccc2c3c([nH]c2c1)[C@H]1C[C@@H]2[C@@H](C[C@@H](O)[C@H](OC)[C@H]2C(=O)O)CN1CC3	none
CCOc1ccc(CN2C(=O)c3ccccc3Sc3ccc(C(=O)NC)cc32)cc1	Cruzain inh noDet inconclusive
C/C(=N/N1CCN(c2ccccn2)CC1)c1cccc([N+](=O)[O-])c1	none
CCOc1ccccc1NC(=O)Cn1c(=O)n(Cc2ccc(OC)cc2)c(=O)c2oc3ccccc3c21	none
NC(N)=NC(N)=Nc1c(F)c(F)c(F)c(F)c1F	none
O=C(C#Cc1ccccc1)c1cccc([N+](=O)[O-])c1	Cruzain Triton 13µM
Cc1ccc(-c2cc3nc(-c4ccccc4)cc(N4CCOCC4)n3n2)cc1	Cruzain inh noDet inconclusive
Cc1cc(/C=C/c2ccc3cc(N(C)C)ccc3[n+]2C)c(C)n1-c1ccccc1	none
CC(=O)c1c(C)[nH]c(C(=O)COC(=O)CCSc2ccccc2)c1C	Cruzain Triton 15.8µM, Cruzain inh noDet inconclusive
O=S(=O)(c1cccc2ccccc12)N1CCN(c2ccc(Cl)c(Cl)c2)CC1	Cruzain inh noDet 20µM
COc1ncc2nc(-c3ccccc3)c(=O)n(CCc3ccccc3)c2n1	none
Cc1ccc(C(=O)NCCc2sc(C)nc2C)cc1	Cruzain Triton 25.1µM, Cruzain inh noDet inconclusive
COc1ccc(-n2nc3c(c2NC(=O)C(=O)NCc2ccccc2)CSC3)cc1	Cruzain inh noDet 7.9µM
CC(=O)Nc1nonc1-c1nnc(SCC(=O)Nc2cccc(F)c2)n1-c1ccccc1	none
CCC12C(=O)C(CC)(C(c3ccccc3)=C1c1ccccc1)[C@@H]1C(=O)N(c3ccc(C)cc3)C(=O)C12 (stereo partly drawn)	Cruzain inh noDet inconclusive
COc1ccc(OC)c(S(=O)(=O)N2CCN(Cc3nc4ccc(C)cc4o3)CC2)c1	Cruzain inh noDet inconclusive
Cc1ccc(NC(=O)Nc2nc(-c3ccc(C)s3)cs2)cc1	Cruzain inh noDet 25µM
Cc1ccc(CSC2=Nc3sccc3C3=NC(=O)CN23)cc1	Cruzain inh noDet 20µM
Cc1nn2c(=O)cc(COC(=O)c3ccccc3NC(=O)c3ccccc3C)nc2s1	none
COc1ccc(C2CC(c3ccccc3)=NN2C(=O)COC(=O)C2CC2)cc1 (stereo not drawn)	none
O=[N+]([O-])c1cccc2ccc(/C=C/c3ccc(C(F)(F)F)cc3)nc12	none
COc1ccc(-c2cc(-c3ccccc3)c(C#N)c(SCC(O)CS(=O)(=O)Cc3ccc(Cl)cc3)n2)cc1 (stereo not drawn)	Cruzain inh noDet inconclusive
CCn1c(O)c(/C=C2\C=Nc3ccccc32)sc1=Nc1ccccc1	none
Cc1cc(C)c2sc(NNC(=O)c3ccc(S(=O)(=O)N4CCc5ccccc5C4)cc3)nc2c1	Cruzain inh noDet 6.31µM
Cc1ccc(C)c(NC(=O)CN(C)S(=O)(=O)c2ccc3c(c2)CCC(=O)N3)c1	none
O=C(NC(Cc1ccccc1)c1nc2ccccc2[nH]1)c1ccc(Cl)c([N+](=O)[O-])c1 (stereo not drawn)	none
O=C1OC(/C=C/c2ccc(Cl)cc2Cl)=NC/1=C\c1cccs1	Cruzain Triton inconclusive, Cruzain inh noDet 25.1µM
Cc1ccn2cc(CCNS(=O)(=O)c3ccc(F)c(C(F)(F)F)c3)nc2c1	Cruzain inh noDet 25µM
COc1cccc(CN2C(=O)c3ccccc3C2C(=O)NCCc2ccccc2)c1 (stereo not drawn)	none
O=C(CSc1nc2ccccc2c(=O)n1Cc1ccco1)NCc1ccco1	none
O=c1c2ccccc2nc(SCc2ccc([N+](=O)[O-])cc2)n1-c1ccc(Cl)cc1	Cruzain inh noDet 13µM
O=C(Nc1ccccc1C(=O)N1CCCCC1)c1nsc2ccccc12	none
CC(=O)C1=C(C)NC(SCC(=O)c2ccc(Cl)cc2Cl)=C(C#N)C1c1ccco1 (stereo not drawn)	Cruzain inh noDet 32µM
Cc1ccccc1NC(=O)COC(=O)/C=C/c1cn(-c2ccccc2)nc1-c1cccnc1	Cruzain inh noDet 25.1µM
Cc1cccc(NC(=S)N/N=C/c2c[nH]c3ccccc23)c1	Cruzain Triton inconclusive
O=C(Nc1ccccc1)c1ccc(Nc2c([N+](=O)[O-])cc([N+](=O)[O-])c3ccccc23)cc1	Cruzain inh noDet 10µM
CC1(C)Cc2c(C#N)c(SCC(=O)c3ccccc3)nc(N3CCOCC3)c2CO1	Cruzain inh noDet inconclusive
COc1ccc(N(CC(=O)NCCc2ccccc2)S(=O)(=O)c2ccccc2)c(OC)c1	none
COc1cccc(NC(=O)Cn2c(=O)n(Cc3ccco3)c(=O)c3cc(OC)c(OC)cc32)c1	Cruzain inh noDet inconclusive
Cc1ccc(-c2csc(=Nc3ccccc3)n2Cc2ccc3c(c2)OCO3)cc1	Cruzain inh noDet inconclusive
COCCCNC(=S)N(Cc1cccnc1)Cc1ccc(OC)c(OC)c1	none
